In PubChem BioAssay (NCATS) one finds Potency and activity (max response) data, which are given here for 17 molecules.

Records with an inconclusive call do not appear. A number with no mark means an inactive call. The source made the active and inactive calls. The call rests on the fitted dose curve; in most records, active means well fitted curve in the direction sought with a large enough effect; inconclusive means small, poorly fitted or top-dose-only effect, or another doubt; inactive means no such curve, though single readings can be large; an effect the other way counts as inactive or inconclusive.

The nature of assay [1]: Quantitative highthroughput screen to assess conditional lethalithy of NOMO1 cells grown in RPMI1640 with untreated serum (RPMI+s) (AID 1963876). Further: nearly all actives have a fitted effect of over 35% in size. Further: potency means the concentration at half of the fitted maximal effect.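 On viability: 100% = DMSO wells and 0% = empty wells without cells.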 In a few lines:
(§1)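 Each medium arm—HPLM with 10% dialyzed FBS, or RPMI1640 with 5 mM glucose and 10% untreated or dialyzed FBS—was screened against an 11-point, 3-fold compound titration for 48 h at 37 °C, with CellTiter-Glo luminescence as endpoint.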

Assay [2] can be described thus: Quantitative highthroughput screen to assess conditional lethalithy of NOMO1 cells grown in RPMI1640 with dialyzed fetal bovine serum (RPMI+ds) (AID 1963877). Further: nearly all actives have a fitted effect of over 30% in size. Further: potency means the concentration at half of the fitted maximal effect.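 On viability: series mostly up to about 46 µM; 100% = DMSO control wells and 0% = empty wells.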 The essentials: as §1
Assay [3] can be described thus: Quantitative highthroughput screen to assess conditional lethalithy of NOMO1 cells grown in Human Plasma-Like Medium with dialyzed fetal bovine serum (HPLM+ds) (AID 1963878). Further: nearly all actives have a fitted effect of over 35% in size. Further: potency means the concentration at half of the fitted maximal effect.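 On viability: 100% = DMSO wells and 0% = empty wells on each plate.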 In a few lines:
as §1

Assay [4] can be described thus: Quantitative highthroughput screen to assess conditional lethalithy of P12 Ichikawa cells grown in Human Plasma-Like Medium with dialyzed fetal bovine serum (HPLM+ds) (AID 1963879). Further: nearly all actives have a fitted effect of over 35% in size. Further: potency means the concentration at half of the fitted maximal effect. On viability: series mostly up to about 46 µM. Particulars: Potency: viability. The essentials:
as §1

A short description of assay [5]: Quantitative highthroughput screen to assess conditional lethalithy of P12 Ichikawa cells grown in RPMI1640 with dialyzed fetal bovine serum (RPMI+ds) (AID 1963880). Further: nearly all actives have a fitted effect of over 35% in size. Further: potency means the concentration at half of the fitted maximal effect.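 On viability: 100% = DMSO wells and 0% = empty wells on each plate.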 To be noted: Potency: P12-Ichikawa viability. In a few lines: as §1
Assay [6] is described as follows: Quantitative highthroughput screen to assess conditional lethalithy of P12 Ichikawa cells grown in RPMI1640 with untreated serum (RPMI+s) (AID 1963881). Further: nearly all actives have a fitted effect of over 35% in size. Further: potency means the concentration at half of the fitted maximal effect.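 On viability: series mostly up to about 46 µM; 100% = DMSO wells and 0% = empty wells without cells.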 Particulars: Potency: viability. The essentials: as §1
Assay [7] can be described thus: Quantitative highthroughput screen to assess conditional lethalithy of SEM cells grown in RPMI1640 with dialyzed fetal bovine serum (RPMI+ds) (AID 1963884). Further: nearly all actives have a fitted effect of over 35% in size. Further: potency means the concentration at half of the fitted maximal effect.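 On viability: series mostly up to about 46 µM; 100% = DMSO control wells and 0% = empty wells without cells.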 In a few lines:
as §1

A short description of assay [8]: Quantitative highthroughput screen to assess conditional lethalithy of SEM cells grown in Human Plasma-Like Medium with dialyzed fetal bovine serum (HPLM+ds) (AID 1963882). The essentials: as §1
Assay [9] is described as follows: Cellular viability qHTS for adrenocortical cancer (ACC) cell line SW-13 (AID 1963989). Further: nearly all actives have a fitted effect of over 65% in size. Further: potency means the concentration at half of the fitted maximal effect.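 On activity (max response): cells grown in serum-free medium with ITS supplement; on the % scale 0 is the no-effect control and ±100 the full control effect.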 Particulars: SW-13 ACC cells viability, CellTiter-Glo, 48 h; activity (max response): hits give low values. The essentials:
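SW-13 cells in ITS-supplemented serum-free DMEM were plated overnight, then exposed for 48 h at 37C to compound titrations (up to 46 uM final). Viability was read by CellTiter-Glo luminescence; four-parameter logistic fits gave IC50 and efficacy.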
In general terms: In qHTS, concentration-response curves come from the screen itself.

A short description of assay [10]: Cellular viability qHTS for adrenocortical cancer (ACC) cell line NCI-H295R (AID 1963990). Further: nearly all actives have a fitted effect of over 60% in size. Further: potency means the concentration at half of the fitted maximal effect. In a few lines: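 Luminescent ATP read-out (CellTiter-Glo, 20 min RT) after 48 h drug exposure of NCI-H295R cells; a titration up to 46 uM final. Data normalized to doxorubicin (100% inhibition) and DMSO (0%); 4-parameter fit gives IC50, max response.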
Assay [11] can be described thus: Quantitative highthroughput screen to assess conditional lethalithy of SEM cells grown in RPMI1640 with unreated serum (RPMI+s) (AID 1963883). Further: nearly all actives have a fitted effect of over 35% in size. Further: potency means the concentration at half of the fitted maximal effect.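 On viability: 100% = DMSO wells and 0% = empty wells without cells.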 In a few lines: as §1

As for `OC1CCC(Nc2ncc3nc(Nc4c(F)cc(F)cc4F)n([C@@H]4CCOC4)c3n2)CC1` (stereo partly drawn), the Potency entry in assay [1], in assay [2], in assay [3], in assay [4], in assay [5] and in assay [6] was “inactive” in each case. In addition, the Potency result in assay [7] is “inactive”.

`C[C@]12C=CC(=O)N[C@@H]1CC[C@H]1[C@H]3CC[C@@H](C(=O)Nc4cc(C(F)(F)F)ccc4C(F)(F)F)[C@@]3(C)CC[C@@H]12`: the Potency entry in assay [1], in [2], in assay [3], in [4], in [5] and in assay [6] was “inactive” each time. Further, the Potency entry in assay [8] and in [7] was “inactive” in each case.

`NS(=O)(=O)c1ccc(NC2=CC(=O)c3ccccc3C2=O)cc1`: the Potency entry in assay [1], in [2], in assay [3], in assay [4], in assay [5] and in assay [6] was “inactive” each time. Besides, the activity (max response) in assay [9] was -24.7%. Moreover, the Potency in assay [10] is 3.98 µM (active).

As to `C[C@H](CCC(=O)O)[C@H]1CC[C@H]2[C@@H]3[C@H](O)C[C@@H]4C[C@H](O)CC[C@]4(C)[C@@H]3CC[C@]12C`, the Potency result in assay [1], in [2], in assay [3], in assay [4], in assay [5] and in assay [6] was “inactive” throughout. Besides, the Potency result in assay [11] and in assay [7] was “inactive” throughout.

As to `C=C1C[C@@]2(O)O[C@@]3(C[C@H]2C(C)C)[C@H](C)CC[C@H]13`, the Potency result in assay [1], in assay [2], in assay [3], in [4], in [5] and in [6] was “inactive” in each case. Also, the Potency result in assay [8] and in assay [7] was “inactive” each time.

For the molecule `COc1cc2ncn(-c3cc(OCc4ccccc4S(C)(=O)=O)c(C#N)s3)c2cc1OC`, the Potency result in [1], in [2], in assay [3], in assay [4], in assay [5] and in [6] was “inactive” throughout. The Potency result in [11] and in assay [7] was “inactive” in each case. Also, in assay [9], the activity (max response) is -11.8%.

As to `CN1c2cc(O)c(N=NC(N)=O)cc2CC1S(=O)(=O)O` (stereo not drawn), the Potency result in [1], in assay [2], in assay [3], in [4], in assay [5] and in [6] was “inactive” in each case. For the same molecule, the Potency entry in assay [8] and in assay [7] was “inactive” each time. For the same molecule, in assay [9], the activity (max response) was 12.8%.

As to `O=[N+]([O-])c1ccc(Nc2ccccc2-c2ccccc2)c2nonc12`, the Potency result in assay [1], in [2], in assay [3], in [4], in [5] and in [6] was “inactive” each time. Also, the Potency is 8.91 µM (active) in assay [9] and 11.2 µM (active) in [10].

Take `N[C@@H](Cc1c[nH]c2ccc(O)cc12)C(=O)O`: the Potency result in [1], in assay [2], in [3], in assay [4], in assay [5] and in assay [6] was “inactive” in each case. Further, the Potency result in assay [8] and in assay [10] was “inactive” throughout.

`CN(NC(=O)CC(=O)NN(C)C(=S)c1ccccc1)C(=S)c1ccccc1`: the Potency in assay [1] was 0.066 µM (active); in [2], 0.0588 µM (active); in [3], 0.066 µM (active); in [4], 0.0831 µM (active); in assay [5], 0.0741 µM (active); in assay [6] it was 0.0741 µM (active). Besides, the Potency in [11] and in assay [7] was 0.0417 µM (active) each time.

For the molecule `COc1cc(Cl)cn2c(-c3cccc(NC4CNC4)n3)cnc12`, the Potency entry in assay [1], in assay [2], in [3], in [4], in assay [5] and in assay [6] was “inactive” throughout. For the same molecule, the Potency entry in assay [11] and in [7] was “inactive” throughout.

`c1ccc(CNc2nc(N3CCOc4ccccc43)nc3c2CCCC3)cc1`: the Potency result in assay [1], in assay [2], in assay [3], in assay [4], in assay [5] and in assay [6] was “inactive” each time. In addition, the Potency result in assay [8] and in [7] was “inactive” in each case.

In the case of `O=c1n(CCCN2CCN(c3cccc(Cl)c3)CC2)nc2ccccn12`, the Potency result in assay [1], in assay [2], in assay [3], in [4], in assay [5] and in assay [6] was “inactive” throughout. In addition, the Potency result in [7] and in assay [10] was “inactive” in each case.

`COc1ccc2cc([S+]([O-])Cc3ncc(C)c(OC)c3C)nc2c1`: the Potency result in [1], in assay [2], in assay [3], in assay [4], in assay [5] and in assay [6] was “inactive” each time. In [11], the Potency entry was “inactive”. The Potency in [7] is 0.935 µM (active).

Consider `O=C(O)[C@@H](c1ccc(OCc2ccc3ccccc3n2)cc1)C1CCCC1`, for which the Potency result in [1], in [2], in assay [3], in assay [4], in assay [5] and in assay [6] was “inactive” each time. The Potency result in [11] was “inactive”. For the same molecule, the activity (max response) in [9] was -1.81%.

`CS(=O)(=O)c1ccc(C(=O)Nc2ccc(Cl)c(-c3ccccn3)c2)c(Cl)c1`: the Potency result in assay [1], in assay [2], in [3], in assay [4], in [5] and in assay [6] was “inactive” throughout. Also, the Potency result in [8], in [7] and in assay [10] was “inactive” throughout. The activity (max response) in assay [9] was -0.792%.

Consider `COc1cccc(N(C)C(=S)Oc2ccc3c(c2)CCCC3)n1`, for which the Potency entry in assay [1], in assay [2], in [3], in assay [4], in [5] and in [6] was “inactive” in each case. In addition, the Potency entry in [7] is “inactive”.
